# In PubChem BioAssay (NCI):
# This is part of a sample that, as a whole, favours compounds with a hit. Of some 83,000 tested, about 20% had one in any assay.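 How to read the values: 0–100, growth inhibition (40 = 60% inhibited); 0, no net growth; -100 to 0, cell death (-40 = 40% of starting cells died; -100 = all dead).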 The source made the active and inactive calls.
# Tested on: TK-10 renal
# Assay: NCI-60 one-dose screen, 48 h (100 = growth as untreated, 0 = no growth, -100 = all killed)
# Settings: 1 µM
# Description: Growth inhibition of the TK-10 human tumor cell line is measured as a screen for anti-cancer activity. Cells are grown in 96 well plates and exposed to the test compound for 48 hours. Compounds are tested at a single concentration, which is 10^-5 M for most compounds. The reported endpoint is percent growth (GI% or GIPRCNT), where numbers from 0 - 100% represent growth inhibition, and numbers from -100% - 0 represent cell death. For example, a value of 40 represents 60% growth inhibition. A value of 0 means no net growth occurred over the course of the experiment. A value of -40 indicates 40% of cells at the beginning of the experiment died by the end of the experiment. A value of -100 means all cells are dead at the end of the experiment.
# NCI-60 Human Tumor Cell Lines Screen was performed using the standard one-dose NCI protocol, which is described in more detail at https://dtp.cancer.gov/discovery_development/nci-60/default.htm.
# Compounds with GIPRCNT values below 10 were considered active. Activity score was based on GIPRCNT using the following formula: […]
# Score is 0 for GIPRCNT values of 100 or above, 50 for GIPRCNT values of 0, and 100 for GIPRCNT values of -100.
row,Structure (SMILES),growth
1,CC/C(=C(/c1ccc(O)cc1)c1ccc(OCCN(C)C(=O)COCCOCCNC(=O)c2ccc3c(c2)CN([C@@H]2CCC(=O)NC2=O)C3=O)cc1)c1ccccc1,99.1% (inactive)

# Same assay, conditions: 10 µM
row,Structure (SMILES),growth
1,CC/C(=C(/c1ccc(O)cc1)c1ccc(OCCN(C)C(=O)COCCOCCNC(=O)c2ccc3c(c2)CN([C@@H]2CCC(=O)NC2=O)C3=O)cc1)c1ccccc1,91.2% (inactive)

# Same assay, conditions: 10 µM unless noted
row,Structure (SMILES),growth
1,CC1CCc2c(sc3nc(SCC(=O)c4cccc(Br)c4)n(-c4ccccc4)c(=O)c23)C1 (stereo not given),-21.6% (active)
2,CN1C(=O)C(O)(CC(=O)c2cc3ccccc3oc2=O)c2ccccc21 (stereo not given),116% (inactive)
3,CCCCCCCCCCCCCCCCCC(=O)Nc1ccc(OC)cc1,99.8% (inactive)
4,CN1CCN(C(=O)CCN(C(=O)Oc2cc3c(c4ccccc24)[C@H](CCl)CN3C(=O)c2cc3cc(OCCCN4CCC4)ccc3[nH]2)[C@H]2CCSSC2)CC1,-25.7% (active)
5,Cc1ccc2c(c1)nc(-c1ccccc1)n2CC(=O)N=Nc1c(O)[nH]c2ccc(Cl)cc12,-15.1% (active)
6,N#C/C(=C/c1ccc([N+](=O)[O-])cc1)c1nnc(NC(=O)c2ccc(-n3c(=O)[nH]c4ccccc4c3=O)cc2)s1,108% (inactive)
7,CN(C)c1nc(NCCNS(=O)(=O)c2ccc(C(=O)/C=C/c3ccc(C(F)(F)F)cc3)cc2)nc(N2CCOCC2)n1,70.4% (inactive)
8,CC(C)(C)OC(=O)N1CCC2(CC1)Oc1ccccc1[C@H]1CC(c3ccc(Br)cc3)=NN12,131% (inactive)
9,CCOc1ccccc1[C@H]1C(C(=O)c2ccc(Cl)cc2)C2(N[C@@H]1c1ccccc1)C(=O)Nc1ccc(Cl)cc12 (stereo not given in full),61.4% (inactive)
10,Cc1nn(-c2ccccc2)c2nc(C)n(CC(=O)N/N=C/c3ccccc3O)c(=O)c12,32.8% (inactive)
11,NC1(c2ccc(-c3ccc4ncnc(NCc5ccccc5)c4c3)cn2)COC1,108% (inactive)
12,CC1=C(C)C(=O)C(NCCN2CCOCC2)=C(Br)C1=O,150% (inactive)
13,O=C(N/N=C/c1ccsc1)c1[nH]c2ccc(Br)cc2c1-c1ccccc1,-13.3% (active)
14,COC(=O)CSC1=C(C)C(=O)C(OC)=C(OC)C1=O,106% (inactive)
15,C/C(=N\Nc1ccc(S(N)(=O)=O)cc1)c1cnn(-c2cc(=O)[nH]c3ccc(Br)cc23)c1C,146% (inactive)
16,COc1ccc(-c2nc3ccc(-c4nnc(SCc5ccccc5)o4)cc3[nH]2)cc1,-35.3% (active)
17,CCCCNc1ccc2c3c(cccc13)C(=O)N(NCC(O)COc1ccc3c(C)cc(=O)oc3c1)C2=O (stereo not given),153% (inactive)
18,O=C(CSc1nnc(-c2ccc(-c3nc4ccccc4[nH]3)cc2)o1)Nc1ccc(Cl)cc1,59.5% (inactive)
19,COc1ccc2[nH]c(=O)c(CSc3ccccc3Nc3nccc(-c4ccc(C(F)(F)F)cc4)n3)cc2c1,97.1% (inactive)

row,Structure (SMILES),growth
1,Cc1ccc(C(C)C)cc1Oc1cccc(-c2c(-c3ccc(C(F)(F)F)cc3)ncn2C2CCNCC2)n1,-94.9% (active)
2,FC(F)(F)CN1CCN(CCn2c(C(F)(F)F)cc3c(Cl)ncnc32)CC1,114% (inactive)
3,CN1C(=O)/C(=C/c2ccco2)S/C1=N/c1nccs1,130% (inactive)
4,COc1ccc(NC(=O)N/N=C/c2c[nH]c3ccccc23)cc1,74.4% (inactive)
5,Fc1ccc(F)c(CNc2nc(SCCN3CCOCC3)nc3c2cnn3CC(Cl)c2ccc(Br)cc2)c1 (stereo not given),44.8% (inactive)
6,N#Cc1cc(-c2ccnc(Nc3ccc(N4CCN(C5COC5)CC4)cc3)n2)ccc1N1CCCC1,66.9% (inactive)
7,CC[C@]12C=CCN3CC[C@@]4(c5ccc(OC)cc5N(C)[C@H]4[C@@](O)(C(=O)OC)[C@@H]1OC(=O)CCC[P+](c1ccc(OC)cc1)(c1ccc(OC)cc1)c1ccc(OC)cc1)[C@@H]32,-90.7% (active)
8,O=[N+]([O-])c1cccc(-c2nnc3c(/C=C/c4ccc(F)cc4)nc4ccccc4n23)c1,121% (inactive)
9,O=C(CSc1nc2sc3c(c2c(=O)n1-c1ccc(Cl)cc1)CCCC3)N/N=C/C=C/c1ccccc1,-19% (active)
10,COc1ccc(-c2cc(C(=O)N=Nc3c(O)[nH]c4ccc(Cl)cc34)c3ccccc3n2)cc1OC,116% (inactive)
11,CS(=O)(=O)Nc1cccc(-n2cnc3cc(-c4ccc(O)cc4)ccc32)c1,93% (inactive)
12,COc1ccc(-n2c(NC(=O)N3CCN(C)CC3)c(C#N)c3ccccc32)cc1,12.4% (inactive)
13,CCC(=O)c1cc(C(=O)OC)c2ccc3c4ccccc4ccc3n12,63.9% (inactive)
14,COC(=O)c1c(C(=O)OC)c2ccc3c4ccccc4ccc3n2c1C(=O)C(C)Br (stereo not given),58.1% (inactive)
15,COc1cc(/C=C/C(=O)c2cnn(-c3cc(=O)[nH]c4ccc(C)cc34)c2C)cc(OC)c1OC,37.8% (inactive)
16,O=C(N/N=C/c1occc1Br)c1[nH]c2ccc(Br)cc2c1-c1ccccc1,-76.5% (active)
17,O=C1c2cccc3c(N4CCN(c5ccccc5)CC4)ccc(c23)C(=O)N1c1cccc(-c2nn(-c3ccccc3)cc2-c2nc3ccccc3s2)c1,129% (inactive)
18,CNS(=O)(=O)N1CCc2c(Br)c3c(c(OC)c2C1CCc1ccccc1)OCO3 (stereo not given),-0.435% (active)
19,O=C1N/C(=N\c2nccs2)S/C1=C\c1ccc([N+](=O)[O-])cc1,31.9% (inactive)
